From the supplement of paper PMC10681739 come the findings set out here.

In the experiment the target is T1, ETS1 (UniProt P14921).
T1 sequence: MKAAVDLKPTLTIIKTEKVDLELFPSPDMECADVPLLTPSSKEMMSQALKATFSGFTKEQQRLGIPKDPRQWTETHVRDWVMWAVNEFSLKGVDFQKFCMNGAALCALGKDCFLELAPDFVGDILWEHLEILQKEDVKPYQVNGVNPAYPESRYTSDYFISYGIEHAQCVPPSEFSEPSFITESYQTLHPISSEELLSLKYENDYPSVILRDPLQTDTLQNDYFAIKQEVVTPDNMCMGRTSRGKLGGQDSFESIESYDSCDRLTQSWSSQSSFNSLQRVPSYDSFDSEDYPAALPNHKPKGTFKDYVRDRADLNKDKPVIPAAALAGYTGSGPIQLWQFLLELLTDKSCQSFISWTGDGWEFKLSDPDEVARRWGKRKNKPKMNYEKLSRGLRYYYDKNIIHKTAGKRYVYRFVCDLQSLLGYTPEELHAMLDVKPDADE
The experiment is described as follows: ETS1 binding intensity (PBM fluorescence) in presence of RUNX1, normalised to ETS1-only experiment (arbitrary fluorescence units); higher = stronger binding. Particulars: ETS1 concentration 1 nM; RUNX1 concentration 25 nM.
As to AGGGCATTTCCTTTGGGGCTGGTGGTCACGGACAAC, the ETS1 binding intensity worked out at 381.

Consider GGTCCGGATGTATAAAGCGCGGCCCCCTGCGGGGAG, for which the ETS1 binding intensity came out at 1020.

For CCACGTCCACAAAGGAAACCGCGGCCTGCCCGGGGA, the ETS1 binding intensity worked out at 1390.

In the case of GCCTGAAGGACTTCCGGGAACCGCAAAGCACGGTGT, the ETS1 binding intensity was found to be 3510.

As for TGCAGTCGTGAAAAAGGAAGTGGTTAAAGTGGATAC, the ETS1 binding intensity turned out to be 9240.

On to CCGCCGCGACACTTCCGGCGGCCACCACAGGGTATT, for which the ETS1 binding intensity was 3020.

As to GCGGAGCGAGCGGCCGGATGCGGTCACCATAGAGAC, the ETS1 binding intensity amounted to 25200.

Regarding CTCCTCCCCCACTTCCTATTTTTACCGCAGTTGCAC, the ETS1 binding intensity came to 1340.

As for TGTGAACTGACAGGATGTGGTACAAGGCTTACAAAG, the ETS1 binding intensity came out at 8820.

Consider CCCTCCTCTTTCGTTTCCTAACCGCAAATTCCATCA, for which the ETS1 binding intensity was determined as 1720.

AGCTGCTGTTTTCCGGCTGCGGCACTGGATGAAGGA: the ETS1 binding intensity worked out at 422.

Consider ACAGGCTGTCTGCTTCCGTCAGCGGTTATTCCCTTG, for which the ETS1 binding intensity amounted to 602.

Take AATGCCGGATATTGGTTCTGGTAAGCCACAAAAAAG: the ETS1 binding intensity was 4090.

On to GGCGCGGGCTGCTTCCGGTCTGCGGGCCTGAGGAGG, for which the ETS1 binding intensity is 5010.

Turning to GCCTGCAGCTTCTTCCTGTGGCTTCTGCATCTCAGG, the ETS1 binding intensity came out at 3930.

With GAGTCGCTTCCGCTCCCGCCCCGCTCTGTGGCGTAG, the ETS1 binding intensity came to 1330.

For the sequence CCCCTCTCTCCCACTTCCTGTGGTCTCAGTCTTTGT, the ETS1 binding intensity is 4840.

Regarding TGCCTCACCTCACATCCGTTTGTGGCTGCCGAGTGC, the ETS1 binding intensity is 1310.

For the sequence CCACCACTCTAAGCAGGATGCGGTGCGACCCAAGAG, the ETS1 binding intensity is 2470.

ACCTGTGTTCTGGCAGGATGTGGTTGACCTCAGCAG: the ETS1 binding intensity was determined as 18700.

For the sequence TGGAAGGCCGGAAAAGGTTTACCACCACACTCCGGT, the ETS1 binding intensity turned out to be 3690.

In the case of GGACTTCCTGAAGCCAGATCGGTTTACCACAGTCAG, the ETS1 binding intensity came out at 599.

Turning to GGCTTCCGGCGGGGTACCCTCCTCTGTGGGCGGGGC, the ETS1 binding intensity was 572.

As for GGGTGCTTCCTATAAACAATGACTCATTACCGCACT, the ETS1 binding intensity worked out at 474.

Turning to GTTCAGCGGACGGCTTCCTGCGGCTTGCTGGGGCCG, the ETS1 binding intensity was 462.

As to GCCAGGGCAGGAAGTTGCTAACCGCCCCAGAGCAGG, the ETS1 binding intensity was found to be 4850.

As for CAGTGCCAGCCGGAACTTGTGGTTCGGACCGTGGGT, the ETS1 binding intensity worked out at 2100.

On to CAGATCCGGCGTGGACGAAGCTCGGGAACCACAACA, for which the ETS1 binding intensity was determined as 456.

On to AAAGACAGGATGTGGGGGAGTGAGCCACAAGGGCCC, for which the ETS1 binding intensity was 1720.

Turning to ACGTTTCGGGGTTTCCGGGCCAGCGGTTTCGGGCGC, the ETS1 binding intensity amounted to 1140.

For TGAAACCCAGCAGGATGTGGGTTAACGGCAGGGGAG, the ETS1 binding intensity was 6440.

Take ACAGGAAGAGATATTATATCTCCCTGCGGTTGGTTT: the ETS1 binding intensity stood at 2430.

For the sequence TGGCTGTGTCCCGGAAGTGGTCATAAGCTGGGTCCC, the ETS1 binding intensity was 9830.

Consider CCCTTCGCTTCCGCTCCGCGTTCCCACAATGCAGTG, for which the ETS1 binding intensity was 1090.

As to CTTTGCTGCCGCCTTCCTGTGCGGGGCCGTGGCGGC, the ETS1 binding intensity came out at 389.

As for GACATGCTCCGGAAGCTTGAGGTTTTAACGTTAAGG, the ETS1 binding intensity came to 5030.

GAGACTTTCGCTTCCGGCTGCCGCAGGCGCTTCGCT: the ETS1 binding intensity was determined as 1700.

As for GCTTCTGAGGAAGTGCGTTTTGTGGGTAGGTGGAGT, the ETS1 binding intensity amounted to 1410.

Turning to CCTGCCGAGGAAGTCCCACGTCACTGCGGTTAGAGT, the ETS1 binding intensity was 2090.
